# Measured values published in article PMC7862700, “An all-to-all approach to the identification of sequence-specific readers for epigenetic DNA modifications on cytosine”.
# How the values were obtained:
# Test in all cases: DAPPL (digital affinity profiling via proximity ligation, sequencing); 10 mM Tris-HCl pH 7.5, 50 mM NaCl, 1 mM DTT, 4% glycerol, room temperature, 30 min; GST-TFs on glutathione beads, 16-mer random dsDNA library, 0.1% formaldehyde crosslink after washing; high values mean tight binding
# FEV = biological target: T1, FEV (Homo sapiens, UniProt Q99581 1-238); details: protein: recombinant; tags: N-terminal GST; dsDNA, one strand shown
# T1 sequence: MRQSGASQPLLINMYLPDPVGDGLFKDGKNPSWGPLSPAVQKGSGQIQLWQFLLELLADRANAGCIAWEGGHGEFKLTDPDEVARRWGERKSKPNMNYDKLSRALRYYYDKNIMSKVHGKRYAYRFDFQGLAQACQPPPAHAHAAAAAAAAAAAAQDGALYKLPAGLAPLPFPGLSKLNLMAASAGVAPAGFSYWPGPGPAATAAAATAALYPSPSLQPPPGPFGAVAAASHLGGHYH
# Procedure, shortened: (§1)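 Binding signal is each hexamer's read frequency for a factor divided by its frequency in the tag-only sample. The factors were GST-fused human transcription factors from yeast, captured on glutathione beads, DNA-barcoded and pooled with that sample. Pools were incubated with 200 nmole of a random double-stranded 16-mer DNA library in Tris/NaCl/DTT/glycerol buffer at room temperature for 30 min, then washed, crosslinked with 0.1% formaldehyde, proximity-ligated with BsaI/T4 ligase (1 h, 37 °C), PCR-amplified and sequenced on an Illumina NextSeq500.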
# ETV5 = ETV5 (Homo sapiens, UniProt P41161 1-510); details: protein: recombinant; tags: N-terminal GST; dsDNA, one strand shown
# Procedure, shortened: as §1
# HSF1 = HSF1 (Homo sapiens, UniProt Q00613 1-529); details: protein: recombinant; tags: N-terminal GST; chain copies: 3; dsDNA, one strand shown
# Procedure, shortened: as §1
# SPIC = biological target: T2, SPIC (Homo sapiens, UniProt Q8N5J4 1-248); details: protein: recombinant; tags: N-terminal GST; dsDNA, one strand shown
# T2 sequence: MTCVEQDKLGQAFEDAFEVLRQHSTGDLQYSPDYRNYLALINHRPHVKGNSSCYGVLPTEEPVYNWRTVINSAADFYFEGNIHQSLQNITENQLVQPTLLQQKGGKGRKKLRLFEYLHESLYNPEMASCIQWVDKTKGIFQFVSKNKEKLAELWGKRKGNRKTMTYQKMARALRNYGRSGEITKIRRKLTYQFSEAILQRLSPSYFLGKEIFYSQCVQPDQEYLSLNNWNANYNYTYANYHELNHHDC
# Procedure, shortened: as §1
# ELF4 = ELF4 (Homo sapiens, UniProt Q99607 1-663); details: protein: recombinant; tags: N-terminal GST; dsDNA, one strand shown
# Procedure, shortened: as §1
# ELK4 = biological target: T3, ELK4 (Homo sapiens, UniProt P28324-2 1-405); details: protein: recombinant; tags: N-terminal GST; dsDNA, one strand shown
# T3 sequence: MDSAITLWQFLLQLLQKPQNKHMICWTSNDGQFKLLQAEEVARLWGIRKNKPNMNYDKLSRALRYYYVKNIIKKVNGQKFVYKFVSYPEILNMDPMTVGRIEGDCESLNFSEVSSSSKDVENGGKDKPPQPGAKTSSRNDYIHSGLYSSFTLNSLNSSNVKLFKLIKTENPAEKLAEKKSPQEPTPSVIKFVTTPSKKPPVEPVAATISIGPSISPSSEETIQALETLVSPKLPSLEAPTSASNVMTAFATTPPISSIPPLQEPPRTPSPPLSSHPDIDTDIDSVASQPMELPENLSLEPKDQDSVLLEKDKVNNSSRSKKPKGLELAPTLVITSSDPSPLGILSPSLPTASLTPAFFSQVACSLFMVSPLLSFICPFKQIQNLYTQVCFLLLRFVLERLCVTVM
# Procedure, shortened: as §1
# ETV2 = biological target: T4, ETV2 (Homo sapiens, UniProt O00321 1-342); details: protein: recombinant; tags: N-terminal GST; dsDNA, one strand shown
# T4 sequence: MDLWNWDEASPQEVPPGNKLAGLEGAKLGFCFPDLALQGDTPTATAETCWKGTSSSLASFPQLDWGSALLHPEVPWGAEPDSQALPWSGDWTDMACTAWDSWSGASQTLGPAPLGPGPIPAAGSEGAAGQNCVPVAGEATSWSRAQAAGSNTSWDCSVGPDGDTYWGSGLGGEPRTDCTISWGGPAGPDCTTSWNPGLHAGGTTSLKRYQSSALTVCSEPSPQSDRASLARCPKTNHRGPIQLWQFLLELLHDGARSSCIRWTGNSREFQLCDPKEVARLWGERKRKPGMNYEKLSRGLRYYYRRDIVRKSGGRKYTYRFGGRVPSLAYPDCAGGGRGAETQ
# Procedure, shortened: as §1
# ELF3 = biological target: T5, ELF3 (Homo sapiens, UniProt P78545 1-371); details: protein: recombinant; tags: N-terminal GST; dsDNA, one strand shown
# T5 sequence: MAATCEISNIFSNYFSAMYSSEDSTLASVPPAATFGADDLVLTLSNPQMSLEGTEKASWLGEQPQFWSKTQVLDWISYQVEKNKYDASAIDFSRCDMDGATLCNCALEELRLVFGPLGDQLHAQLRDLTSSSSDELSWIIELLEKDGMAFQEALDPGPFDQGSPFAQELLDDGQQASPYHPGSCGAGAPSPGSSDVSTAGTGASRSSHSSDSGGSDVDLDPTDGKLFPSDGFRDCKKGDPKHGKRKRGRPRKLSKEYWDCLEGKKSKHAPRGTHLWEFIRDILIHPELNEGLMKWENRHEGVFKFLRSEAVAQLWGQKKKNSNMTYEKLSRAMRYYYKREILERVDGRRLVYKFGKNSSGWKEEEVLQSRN
# Procedure, shortened: as §1
# CRX = CRX (Homo sapiens, UniProt O43186 1-299); details: protein: recombinant; tags: N-terminal GST; dsDNA, one strand shown
# Procedure, shortened: as §1
# ETV1 = ETV1 (Homo sapiens, UniProt P50549 1-477); details: protein: recombinant; tags: N-terminal GST; dsDNA, one strand shown
# Procedure, shortened: as §1
# Chain of ELF4 (Q99607 whole entry): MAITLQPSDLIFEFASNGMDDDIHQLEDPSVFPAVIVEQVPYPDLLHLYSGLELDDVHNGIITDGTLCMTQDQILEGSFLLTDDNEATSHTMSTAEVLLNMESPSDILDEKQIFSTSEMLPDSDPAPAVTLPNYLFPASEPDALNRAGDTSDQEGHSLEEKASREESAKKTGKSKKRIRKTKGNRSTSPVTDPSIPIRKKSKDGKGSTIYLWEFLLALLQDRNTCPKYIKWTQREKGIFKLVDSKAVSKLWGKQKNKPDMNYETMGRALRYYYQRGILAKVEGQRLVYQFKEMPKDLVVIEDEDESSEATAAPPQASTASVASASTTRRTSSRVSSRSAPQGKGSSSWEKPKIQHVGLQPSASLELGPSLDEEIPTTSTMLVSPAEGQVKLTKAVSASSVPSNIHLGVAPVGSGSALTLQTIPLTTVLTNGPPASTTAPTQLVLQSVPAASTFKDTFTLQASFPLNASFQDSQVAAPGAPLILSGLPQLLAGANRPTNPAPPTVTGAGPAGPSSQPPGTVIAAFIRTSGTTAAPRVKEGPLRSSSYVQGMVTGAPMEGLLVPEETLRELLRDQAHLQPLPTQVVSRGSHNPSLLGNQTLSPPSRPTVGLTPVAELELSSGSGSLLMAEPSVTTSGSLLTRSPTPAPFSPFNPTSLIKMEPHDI
# Chain of CRX (O43186 whole entry): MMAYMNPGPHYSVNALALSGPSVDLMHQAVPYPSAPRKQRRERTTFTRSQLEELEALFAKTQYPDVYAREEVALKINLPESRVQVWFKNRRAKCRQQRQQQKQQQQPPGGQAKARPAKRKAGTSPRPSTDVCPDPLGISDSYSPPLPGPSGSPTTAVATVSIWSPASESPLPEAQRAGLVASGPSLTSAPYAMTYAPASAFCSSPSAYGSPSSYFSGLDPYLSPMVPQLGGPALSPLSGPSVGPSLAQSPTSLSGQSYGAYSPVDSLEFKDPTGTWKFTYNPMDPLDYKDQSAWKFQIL
# Chain of ETV5 (P41161 whole entry): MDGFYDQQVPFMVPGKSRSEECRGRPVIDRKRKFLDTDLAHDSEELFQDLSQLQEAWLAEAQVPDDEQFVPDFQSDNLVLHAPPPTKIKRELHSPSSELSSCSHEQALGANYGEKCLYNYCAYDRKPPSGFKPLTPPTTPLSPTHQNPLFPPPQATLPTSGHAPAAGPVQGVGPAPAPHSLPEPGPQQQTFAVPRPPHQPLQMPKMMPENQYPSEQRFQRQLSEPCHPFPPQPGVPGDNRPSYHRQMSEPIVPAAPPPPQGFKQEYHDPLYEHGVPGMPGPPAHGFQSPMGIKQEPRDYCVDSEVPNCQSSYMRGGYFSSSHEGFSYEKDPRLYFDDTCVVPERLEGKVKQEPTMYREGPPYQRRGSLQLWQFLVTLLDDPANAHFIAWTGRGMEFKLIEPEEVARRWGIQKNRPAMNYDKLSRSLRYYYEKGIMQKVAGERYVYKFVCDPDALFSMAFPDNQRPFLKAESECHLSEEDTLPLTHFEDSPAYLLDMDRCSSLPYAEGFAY
# Chain of ETV1 (P50549 whole entry): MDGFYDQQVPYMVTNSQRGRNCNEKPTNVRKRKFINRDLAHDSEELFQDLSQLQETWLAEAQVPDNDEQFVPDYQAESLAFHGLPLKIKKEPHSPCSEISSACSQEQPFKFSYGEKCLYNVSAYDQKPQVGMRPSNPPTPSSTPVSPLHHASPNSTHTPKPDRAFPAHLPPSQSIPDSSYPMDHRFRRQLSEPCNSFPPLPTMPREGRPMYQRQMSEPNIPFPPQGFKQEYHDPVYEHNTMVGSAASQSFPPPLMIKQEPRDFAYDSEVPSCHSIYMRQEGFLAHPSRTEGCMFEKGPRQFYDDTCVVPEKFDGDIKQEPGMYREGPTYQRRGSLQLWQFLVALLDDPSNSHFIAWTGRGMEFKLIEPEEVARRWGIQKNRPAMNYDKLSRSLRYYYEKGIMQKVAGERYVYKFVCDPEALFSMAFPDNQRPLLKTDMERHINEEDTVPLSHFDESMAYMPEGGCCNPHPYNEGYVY
# Chain of HSF1 (Q00613 whole entry): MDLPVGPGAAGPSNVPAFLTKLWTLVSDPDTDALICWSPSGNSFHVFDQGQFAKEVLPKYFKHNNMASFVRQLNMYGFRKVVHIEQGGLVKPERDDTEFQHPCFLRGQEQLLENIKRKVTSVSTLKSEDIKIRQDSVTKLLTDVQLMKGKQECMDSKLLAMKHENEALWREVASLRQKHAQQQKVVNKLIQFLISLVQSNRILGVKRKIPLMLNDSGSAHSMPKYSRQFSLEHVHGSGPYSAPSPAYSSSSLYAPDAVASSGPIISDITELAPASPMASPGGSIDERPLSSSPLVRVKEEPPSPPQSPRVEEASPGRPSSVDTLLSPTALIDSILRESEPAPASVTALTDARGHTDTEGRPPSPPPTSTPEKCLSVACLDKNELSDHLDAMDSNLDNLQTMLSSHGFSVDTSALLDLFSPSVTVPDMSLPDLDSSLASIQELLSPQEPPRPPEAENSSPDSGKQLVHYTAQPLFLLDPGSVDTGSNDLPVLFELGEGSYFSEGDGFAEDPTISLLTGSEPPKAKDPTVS
Sequence,binding signal (FEV),binding signal (ETV5),binding signal (HSF1),binding signal (SPIC),binding signal (ELF4),binding signal (ELK4),binding signal (ETV2),binding signal (ELF3),binding signal (CRX),binding signal (ETV1)
TACTGG,"1.01 fold enrichment (6-mer frequency, TF over GST control)","1.1 fold enrichment (6-mer frequency, TF over GST control)","1.49 fold enrichment (6-mer frequency, TF over GST control)","1.22 fold enrichment (6-mer frequency, TF over GST control)","1.19 fold enrichment (6-mer frequency, TF over GST control)","1.15 fold enrichment (6-mer frequency, TF over GST control)","1.3 fold enrichment (6-mer frequency, TF over GST control)","1.17 fold enrichment (6-mer frequency, TF over GST control)","1.35 fold enrichment (6-mer frequency, TF over GST control)",
AATCAG,"1.07 fold enrichment (6-mer frequency, TF over GST control)","1.15 fold enrichment (6-mer frequency, TF over GST control)","1.19 fold enrichment (6-mer frequency, TF over GST control)","1.2 fold enrichment (6-mer frequency, TF over GST control)","1.05 fold enrichment (6-mer frequency, TF over GST control)","1.16 fold enrichment (6-mer frequency, TF over GST control)","1.01 fold enrichment (6-mer frequency, TF over GST control)","1.14 fold enrichment (6-mer frequency, TF over GST control)","1.42 fold enrichment (6-mer frequency, TF over GST control)","1.01 fold enrichment (6-mer frequency, TF over GST control)"
AGCCCC,"1.12 fold enrichment (6-mer frequency, TF over GST control)","1.14 fold enrichment (6-mer frequency, TF over GST control)","1.02 fold enrichment (6-mer frequency, TF over GST control)","1.09 fold enrichment (6-mer frequency, TF over GST control)","1.07 fold enrichment (6-mer frequency, TF over GST control)","1.17 fold enrichment (6-mer frequency, TF over GST control)","1.23 fold enrichment (6-mer frequency, TF over GST control)","1.15 fold enrichment (6-mer frequency, TF over GST control)","1.17 fold enrichment (6-mer frequency, TF over GST control)","1.02 fold enrichment (6-mer frequency, TF over GST control)"
TTGTAC,"1.52 fold enrichment (6-mer frequency, TF over GST control)","1.48 fold enrichment (6-mer frequency, TF over GST control)","1.24 fold enrichment (6-mer frequency, TF over GST control)","1.46 fold enrichment (6-mer frequency, TF over GST control)","1.47 fold enrichment (6-mer frequency, TF over GST control)","1.55 fold enrichment (6-mer frequency, TF over GST control)","1.48 fold enrichment (6-mer frequency, TF over GST control)","1.39 fold enrichment (6-mer frequency, TF over GST control)","1.2 fold enrichment (6-mer frequency, TF over GST control)","1.24 fold enrichment (6-mer frequency, TF over GST control)"
GGATCC,"1.16 fold enrichment (6-mer frequency, TF over GST control)","1.17 fold enrichment (6-mer frequency, TF over GST control)","1.04 fold enrichment (6-mer frequency, TF over GST control)","1.13 fold enrichment (6-mer frequency, TF over GST control)","1.13 fold enrichment (6-mer frequency, TF over GST control)","1.05 fold enrichment (6-mer frequency, TF over GST control)","1.29 fold enrichment (6-mer frequency, TF over GST control)","1.29 fold enrichment (6-mer frequency, TF over GST control)",,"1.14 fold enrichment (6-mer frequency, TF over GST control)"
CGATAT,"1.07 fold enrichment (6-mer frequency, TF over GST control)","1.05 fold enrichment (6-mer frequency, TF over GST control)","1.06 fold enrichment (6-mer frequency, TF over GST control)","1.11 fold enrichment (6-mer frequency, TF over GST control)","1.11 fold enrichment (6-mer frequency, TF over GST control)","1.19 fold enrichment (6-mer frequency, TF over GST control)","1.19 fold enrichment (6-mer frequency, TF over GST control)","1.14 fold enrichment (6-mer frequency, TF over GST control)","1.03 fold enrichment (6-mer frequency, TF over GST control)",
TTCCTC,"2.13 fold enrichment (6-mer frequency, TF over GST control)","2.47 fold enrichment (6-mer frequency, TF over GST control)","1.61 fold enrichment (6-mer frequency, TF over GST control)","2.72 fold enrichment (6-mer frequency, TF over GST control)","2.16 fold enrichment (6-mer frequency, TF over GST control)","2.1 fold enrichment (6-mer frequency, TF over GST control)","2.39 fold enrichment (6-mer frequency, TF over GST control)","2.06 fold enrichment (6-mer frequency, TF over GST control)","1.43 fold enrichment (6-mer frequency, TF over GST control)","2.27 fold enrichment (6-mer frequency, TF over GST control)"
